Laboratory results from PubChem BioAssay.
Calls of active or inactive are those of the source.

Tests used:
[1] = tested on: Plasmodium falciparum Sir2 (PF13_0152, Sir2A); test: pfSir2 binders on small-molecule microarrays, primary screen, biochemical, small-molecule microarray, 635 nm fluorescence (AID 1098); conditions: small-molecule microarray binding, fluorescence 635 nm; higher = more signal;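 further: score merges spot fluorescence intensity with its signal-to-noise ratio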
[2] = small-molecule microarray binders of probe aDKK1, primary screen, biochemical, biotinylated probe, 635/667 nm fluorescence (AID 1099); conditions: higher = more signal;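 further: score merges 667nm spot fluorescence with signal to noise across triplicate slides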
[3] = small-molecule microarray binders of probe aCHRDL2, primary screen, biochemical, biotinylated probe, 635/667 nm fluorescence (AID 1100); conditions: higher = more signal
[4] = splicing luciferase reporter signal modulators, primary screen, spliceosome inhibition project, cell-based, HEK293, splice +/- reporter (AID 1101); conditions: luminescence, 24 h, higher = more signal, called active from +8 up or from −8 down;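 further: HEK293 cells carrying a splicing-competent luciferase reporter gene; test concentration not given here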
[5] = biological target: Fibroblast growth factor 10 (Homo sapiens) (UniProt O15520); test: FGF10 binders on small-molecule microarrays, primary screen, biochemical, small-molecule microarray, 635 nm fluorescence (AID 1102); conditions: FGF10 binding, fluorescence 635 nm, higher = more signal
[6] = tested on: glycogen synthase kinase-3 (GSK3A per assay name; protocol says GSK3B); test: GSK3 binders on small-molecule microarrays, primary screen, biochemical, small-molecule microarray, 635 nm fluorescence, GSK3A (AID 1103); conditions: small-molecule microarray binding, fluorescence 635 nm; higher = more signal; further: the record names both GSK3A and GSK3B
[7] = biological target: Epidermal growth factor receptor (Homo sapiens) (UniProt P00533); test: EGFR binders on small-molecule microarrays, primary screen, biochemical, small-molecule microarray, 635 nm fluorescence (AID 1104); conditions: EGFR binding, higher = more signal;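 further: score merges 667 nm emission intensity with spot signal to noise over triplicate slides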
[8] = biological target: Follistatin-related protein 3 (Homo sapiens) (UniProt O95633); test: FSTL3 binders on small-molecule microarrays, primary screen, biochemical, small-molecule microarray, 635 nm fluorescence (AID 1105); conditions: FSTL3 binding, higher = more signal;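 further: score merges emission near 667 nm and signal to noise per printed spot across three slides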
[9] = biological target: Dickkopf-related protein 1 (Homo sapiens) (UniProt O94907); test: DKK1 binders on small-molecule microarrays, primary screen, biochemical, small-molecule microarray, 635 nm fluorescence scan (AID 1106); conditions: DKK1 binding, higher = more signal;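 further: score merges emission near 667 nm with signal to noise over three replicate slides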
[10] = tested on: Inhibin beta A chain (activin A); test: INHBA (activin A) binders on microarrays, primary screen, biochemical, small-molecule microarray, 635 nm fluorescence scan (AID 1107); conditions: small-molecule microarray binding, higher = more signal;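 further: mouse activin A protein probed at 4.33 µg/mL on printed slides; score merges bound-protein fluorescence near 667 nm with spot signal-to-noise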
[11] = tested on: Human papillomavirus type 1a protein E7 (residues 44-93); test: HPV1a E7 fragment binders on microarrays, primary screen, biochemical, small-molecule microarray, residues 44-93, 635 nm fluorescence (AID 1108); conditions: small-molecule microarray binding, fluorescence 635 nm; higher = more signal;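 further: E7 fragment applied at 1 µg/mL in TBST for 1 h at 4 C; score combines spot fluorescence with its signal to noise ratio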
[12] = modulators of HCV replicon luciferase signal, primary screen, HCV replication inhibitor project, Huh7 cells, luciferase reporter (AID 1109); conditions: 48 h, higher = more signal;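 further: huh7 hepatoma cells harbouring a luciferase neomycin HCV replicon reporter; luciferase luminescence as measure of HCV replicon replication; test concentration not given here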
[13] = biological target: Left-right determination factor 2 (Homo sapiens) (UniProt O00292); test: LEFTY2 binders on small-molecule microarrays, primary screen, biochemical, small-molecule microarray, 635 nm fluorescence scan (AID 1110); conditions: LEFTY2 binding, higher = more signal
[14] = biological target: Calmodulin-1 (Homo sapiens) (UniProt P0DP23); test: CALM1 binders on microarrays, EGTA buffer, profiling panel, biochemical, small-molecule microarray, Cy5-labelled CALM1 (AID 1111); conditions: Cy5-CALM1 binding fluorescence, higher = more signal;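 further: labelled calmodulin applied in Tris saline Tween buffer holding calcium plus EGTA and DTT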
[15] = biological target: Calmodulin-1 (Homo sapiens) (UniProt P0DP23); test: calcium-bound CALM1 binders on microarrays, profiling panel, artefact control for SMM control-protein annotation, biochemical, small-molecule microarray, Cy5-labelled CALM1, plus calcium (AID 1112); conditions: Cy5-CALM1 binding fluorescence, higher = more signal;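 further: score merges spot fluorescence with signal to noise from triplicate slides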
[16] = small-molecule microarray binders of probe aWnt5a, primary screen, biochemical, biotinylated probe, 635/667 nm fluorescence (AID 1113); conditions: higher = more signal;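 further: score merges 667 nm fluorescence intensity with signal-to-noise per printed feature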
[17] = small-molecule microarray binders of probe aShh, primary screen, biochemical, biotinylated probe, 635/667 nm fluorescence (AID 1114); conditions: higher = more signal;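 further: probe is biotin-labelled aShh protein from a stem cell growth factor screen; measures binding of labelled protein to compounds printed on the slide; score merges feature fluorescence at 667 nm with signal-to-noise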
[18] = small-molecule microarray binders of probe aNog, primary screen, biochemical, biotinylated probe, 635/667 nm fluorescence (AID 1115); conditions: higher = more signal;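 further: probe is biotinylated aNog protein used at 0.15 µg/mL for 1 h at 4 C; z-score combines 667 nm fluorescence of each spot with its signal to noise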
[19] = biological target: Torsin-1A-interacting protein 1 (Homo sapiens) (UniProt Q5JTV8); test: LAP1 binders from COS7 cell lysate, primary screen, small-molecule microarray, 635/667 nm fluorescence (AID 1116); conditions: COS7-hLAP1 lysate binding, 635 nm fluorescence, higher = more signal
[20] = biological target: Alpha-bungarotoxin (Bungarus multicinctus) (UniProt P60615); test: alpha-bungarotoxin binders on microarray, profiling panel, artefact control for SMM control protein annotation, biochemical, small-molecule microarray, Alexa647 label, 635/667 nm fluorescence (AID 1117); conditions: alpha-BTX-A647 binding fluorescence, higher = more signal
Chain of Alpha-bungarotoxin (Bungarus multicinctus) (P60615 whole entry, looked up): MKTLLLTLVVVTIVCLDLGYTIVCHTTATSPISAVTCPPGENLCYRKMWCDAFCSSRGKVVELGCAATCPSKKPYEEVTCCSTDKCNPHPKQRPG

Chain of Dickkopf-related protein 1 (Homo sapiens) (O94907 whole entry, looked up): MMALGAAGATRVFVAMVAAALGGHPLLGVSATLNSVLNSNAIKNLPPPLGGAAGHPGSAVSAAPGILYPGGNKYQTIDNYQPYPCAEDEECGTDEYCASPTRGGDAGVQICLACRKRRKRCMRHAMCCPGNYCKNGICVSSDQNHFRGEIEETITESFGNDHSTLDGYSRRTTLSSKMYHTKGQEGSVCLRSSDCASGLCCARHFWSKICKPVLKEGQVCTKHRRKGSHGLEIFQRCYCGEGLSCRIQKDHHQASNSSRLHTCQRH
Chain of Follistatin-related protein 3 (Homo sapiens) (O95633 whole entry, looked up): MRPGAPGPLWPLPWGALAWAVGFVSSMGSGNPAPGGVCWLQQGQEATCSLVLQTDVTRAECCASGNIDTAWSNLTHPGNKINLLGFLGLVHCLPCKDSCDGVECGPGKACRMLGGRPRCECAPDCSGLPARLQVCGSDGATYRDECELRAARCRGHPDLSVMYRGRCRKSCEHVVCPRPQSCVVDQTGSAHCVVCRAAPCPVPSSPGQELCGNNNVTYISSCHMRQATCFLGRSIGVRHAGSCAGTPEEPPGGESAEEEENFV
Chain of Epidermal growth factor receptor (Homo sapiens) (P00533 whole entry, looked up): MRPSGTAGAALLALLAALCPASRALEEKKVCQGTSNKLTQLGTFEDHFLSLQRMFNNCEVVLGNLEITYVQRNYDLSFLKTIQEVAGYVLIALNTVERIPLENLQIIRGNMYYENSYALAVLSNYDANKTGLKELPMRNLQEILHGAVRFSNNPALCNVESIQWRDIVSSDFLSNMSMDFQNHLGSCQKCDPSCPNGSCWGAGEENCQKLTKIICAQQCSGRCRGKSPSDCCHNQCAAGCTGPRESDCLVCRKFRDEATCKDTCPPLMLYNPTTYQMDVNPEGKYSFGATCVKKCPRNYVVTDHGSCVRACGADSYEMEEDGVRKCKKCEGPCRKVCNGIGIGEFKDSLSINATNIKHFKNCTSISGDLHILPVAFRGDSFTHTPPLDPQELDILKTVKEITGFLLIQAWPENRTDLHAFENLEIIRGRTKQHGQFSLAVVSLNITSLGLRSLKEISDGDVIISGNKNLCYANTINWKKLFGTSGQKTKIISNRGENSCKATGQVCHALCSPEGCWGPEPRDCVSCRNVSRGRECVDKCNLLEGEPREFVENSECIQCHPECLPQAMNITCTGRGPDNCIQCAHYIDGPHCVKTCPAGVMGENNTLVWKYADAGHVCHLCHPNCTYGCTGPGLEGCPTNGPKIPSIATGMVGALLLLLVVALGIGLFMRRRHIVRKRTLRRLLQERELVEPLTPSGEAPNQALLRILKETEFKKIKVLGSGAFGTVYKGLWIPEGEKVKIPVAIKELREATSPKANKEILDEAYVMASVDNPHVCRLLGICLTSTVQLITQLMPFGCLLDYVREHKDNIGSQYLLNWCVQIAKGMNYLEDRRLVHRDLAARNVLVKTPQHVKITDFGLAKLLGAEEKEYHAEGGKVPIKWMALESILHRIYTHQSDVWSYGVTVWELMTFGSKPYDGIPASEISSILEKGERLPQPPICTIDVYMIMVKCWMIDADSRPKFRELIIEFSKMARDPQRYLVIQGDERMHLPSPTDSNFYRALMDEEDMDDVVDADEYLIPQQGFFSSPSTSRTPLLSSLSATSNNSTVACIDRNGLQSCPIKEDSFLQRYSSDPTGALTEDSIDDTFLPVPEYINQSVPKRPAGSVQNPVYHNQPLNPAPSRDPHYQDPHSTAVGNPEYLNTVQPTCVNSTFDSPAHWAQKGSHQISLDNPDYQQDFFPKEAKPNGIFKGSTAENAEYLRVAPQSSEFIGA
Chain of Left-right determination factor 2 (Homo sapiens) (O00292 whole entry, looked up): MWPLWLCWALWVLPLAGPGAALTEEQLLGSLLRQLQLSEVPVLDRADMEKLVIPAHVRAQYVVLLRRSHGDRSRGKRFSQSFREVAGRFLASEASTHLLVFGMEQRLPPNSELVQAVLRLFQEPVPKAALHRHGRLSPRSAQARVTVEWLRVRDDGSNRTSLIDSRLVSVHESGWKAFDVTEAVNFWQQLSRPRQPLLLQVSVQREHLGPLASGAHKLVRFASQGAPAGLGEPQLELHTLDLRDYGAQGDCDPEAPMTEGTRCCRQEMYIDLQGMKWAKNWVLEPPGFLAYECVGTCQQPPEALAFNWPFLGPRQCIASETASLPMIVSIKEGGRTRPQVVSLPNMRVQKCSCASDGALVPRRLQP
Chain of Fibroblast growth factor 10 (Homo sapiens) (O15520 whole entry, looked up): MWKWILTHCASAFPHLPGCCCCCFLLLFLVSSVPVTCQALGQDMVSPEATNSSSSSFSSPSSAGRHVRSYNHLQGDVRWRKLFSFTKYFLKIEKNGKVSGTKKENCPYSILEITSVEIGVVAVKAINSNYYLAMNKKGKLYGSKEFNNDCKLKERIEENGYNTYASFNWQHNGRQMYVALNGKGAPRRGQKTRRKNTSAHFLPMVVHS
Chain of Torsin-1A-interacting protein 1 (Homo sapiens) (Q5JTV8 whole entry, looked up): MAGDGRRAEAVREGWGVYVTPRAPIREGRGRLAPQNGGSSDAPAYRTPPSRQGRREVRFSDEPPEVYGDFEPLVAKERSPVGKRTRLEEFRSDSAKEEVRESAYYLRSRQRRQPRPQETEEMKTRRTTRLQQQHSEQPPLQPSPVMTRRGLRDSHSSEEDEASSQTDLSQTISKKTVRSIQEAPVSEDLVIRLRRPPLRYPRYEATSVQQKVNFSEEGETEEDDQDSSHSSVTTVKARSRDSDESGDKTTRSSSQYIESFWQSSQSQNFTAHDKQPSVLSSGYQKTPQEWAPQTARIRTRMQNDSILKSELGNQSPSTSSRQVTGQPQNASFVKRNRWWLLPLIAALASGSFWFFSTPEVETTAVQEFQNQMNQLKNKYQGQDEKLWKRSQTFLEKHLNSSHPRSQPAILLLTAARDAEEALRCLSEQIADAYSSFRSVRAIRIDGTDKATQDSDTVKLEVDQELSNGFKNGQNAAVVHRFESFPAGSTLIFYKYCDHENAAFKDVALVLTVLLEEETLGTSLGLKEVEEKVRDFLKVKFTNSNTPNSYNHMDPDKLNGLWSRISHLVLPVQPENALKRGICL

SMILES | composite z-score [1] | composite z-score [2] | composite z-score [3] | z-score [4] | composite z-score [5] | composite z-score [6] | composite z-score [7] | composite z-score [8] | composite z-score [9] | composite z-score [10] | composite z-score [11] | z-score [12] | composite z-score [13] | composite z-score [14] | composite z-score [15] | composite z-score [16] | composite z-score [17] | composite z-score [18] | composite z-score [19] | composite z-score [20]
C=CCOC(=O)[C@H]1[C@@H]2C(=O)O[C@@H](c3ccccc3)[C@@H](c3ccccc3)N2[C@@H](c2ccc(OCCOC(=O)[C@H]3C[C@H]4C(=O)N[C@@H](CCCCN(C)C)C(=O)N4[C@H]3c3ccc(O)cc3)cc2)[C@]12C(=O)Nc1ccccc12 | 0.436 | 0.638 | 0.4 | -0.226 (inactive) | 1 | 0.957 | 0.606 | 1.4 | 0.805 | 1.04 | 1.36 | -0.917 | 0.823 | 0.724 | -0.707 | -0.0539 | -0.157 | -0.206 | 0.876 | 0.0397
C=CCC(OC(C)=O)[C@@H]1[C@@H](N(Cc2cccc3ccccc23)C(=O)c2ccc(C)cc2)c2cc(OCCCO)ccc2N1C(=O)c1ccc2ccccc2c1 (stereo not given in full) | -0.269 | -0.259 | 0.281 | -1.86 (inactive) | 0.11 | 0.0882 | 0.286 | 0.421 | 0.181 | 1.08 | -0.44 | -0.945 | 0.346 | -0.0236 | -0.0542 | 0.0229 | -0.0793 | -0.329 | 0.139 | 0.132
COC(=O)[C@@]1(Cc2ccccc2)[C@H]2c3cc(C(=O)N(C)C)n(Cc4ccc(O)c(OC)c4)c3C[C@H]2CN1C(=O)c1ccccc1 | 1.37 | 0.722 | 0.295 | -6.3 (inactive) | -0.27 | 0.255 | -0.34 | 0.764 | -0.65 | 0.637 | 1.45 | -2.56 | -0.276 | 1.46 | 1.17 | 0.75 | 0.16 | -0.322 | 0.141 | 0.245
Cc1ccccc1C(O)C1C=CC2C(=O)N(C)C(=O)C2N1Nc1ccc([N+](=O)[O-])cc1[N+](=O)[O-] (stereo not given) | 0.878 | 0.647 | 0.831 | -0.311 (inactive) | 1.11 | 1.28 | 0.226 | 1.17 | -0.53 | 0.648 | 1.45 | 0.265 | 0.0979 | 1.43 | 1.08 | 0.14 | 0.254 | -0.235 | 1.24 | 1.36
COc1cc2c(cc1OC)CN(C(=O)[C@@H]1[C@H]3C(=O)O[C@H](c4ccccc4)[C@H](c4ccccc4)N3[C@H](c3ccc(O)cc3)[C@@]13C(=O)Nc1ccc(C#CCNC(N)=O)cc13)CC2 | 0.55 | -0.053 | 0.0095 | -0.256 (inactive) | 0.641 | -0.566 | 0.0967 | 0.694 | -0.162 | 0.849 | 0.762 | -0.126 | 0.382 | 0.186 | -0.0936 | -0.0367 | 0.0062 | -0.115 | 0.0623 | 0.469
COCCOC(=O)N1C(=O)[C@@]2(c3cc(C#CC4(O)CCCCCC4)ccc31)[C@H](C(=O)N1CCc3cc(OC)c(OC)cc3C1)[C@H]1C(=O)O[C@H](c3ccccc3)[C@H](c3ccccc3)N1[C@@H]2c1ccccc1OCCO | 0.517 | 0.836 | 0.173 | -0.461 (inactive) | 0.96 | 1.3 | 0.887 | 1.42 | 1.69 | 0.701 | 1.04 | -2.18 | 1.17 | 1.02 | -0.386 | 0.205 | 0.261 | 0.0158 | 0.447 | 1.46
COc1ccc([Si](C)(C)[C@@H]2[C@@H](CCO)O[C@]3(C(=O)N(Cc4cccc(N5C(=O)COc6ccccc65)c4)c4ccccc43)[C@H]2C)cc1 | 1.35 | 0.0985 | 0.298 | -1.54 (inactive) | 0.247 | -0.233 | -0.0851 | -0.225 | -0.466 | -0.496 | 0.467 | -4.83 | -0.382 | 1.06 | 0.728 | -0.063 | 0.0048 | -0.167 | -0.028 | 0.748
C=C(/C(=C/C[C@@H](OC(=O)c1ccncc1)c1cccc(OCCO)c1)c1cc(C(=O)OC)ccc1OC)C(C)C | 1.57 | -0.17 | -0.115 | -0.71 (inactive) | 0.709 | 0.366 | -0.0516 | 0.59 | 0.0661 | 0.635 | 0.903 | -2.94 | 0.521 | 0.0576 | -0.412 | -0.101 | 0.131 | 0.0051 | 1.11 | 0.462
O=C1NC(=O)C2C1C=CC(C(O)c1ccc(-c3ccccc3)s1)N2Nc1ccccn1 (stereo not given) | 0.115 | 1.09 | 1.25 | 1.56 (inactive) | 0.475 | -0.316 | 0.559 | 0.561 | 0.664 | 1.18 | -1.13 | -0.684 | 0.18 | 0.0183 | 0.0403 | 0.0746 | -0.0961 | -0.0545 | 2.8 | 0.435
CCCC=C(CCC)[C@@H](NS(=O)(=O)c1ccccc1)c1ccc(C(F)(F)F)cc1 | 0.98 | 0.965 | 0.224 | -3.31 (inactive) | 0.867 | 1.32 | 0.216 | 0.89 | -0.0595 | -0.0447 | 1.37 | -2.28 | 0.0643 | 1.73 | 0.726 | 0.0495 | 0.432 | -0.475 | 1.31 | 1.28
C=CCOC(=O)[C@@H]1[C@H]2C(=O)O[C@H](c3ccccc3)[C@H](c3ccccc3)N2[C@H](c2ccc(OCCOC(=O)[C@H]3C[C@H]4C(=O)N[C@@H](Cc5ccccc5)C(=O)N4[C@H]3c3cccc(OCCO)c3)cc2)[C@@]12C(=O)Nc1ccc(I)cc12 | 0.921 | 0.141 | -0.0432 | -0.316 (inactive) | 1.24 | 1.32 | 1.01 | 1.14 | 1.13 | 0.967 | 0.88 | -2.08 | 0.413 | -0.573 | -0.771 | -0.0161 | 0.116 | 0.749 | 1.29 | 1.03
